# Experimental data as given in PubChem BioAssay.
# Some of the results follow. Activity calls are given as the source filed them.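 Rule for the calls, unless noted: active = signal rise of 40% or more at 20 µM, treated as a fluorescence artifact; inactive = the rest.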
# Assays:
# [1] = Apaf-1 inhibitors, single-dose retest, confirmation, biochemical, fluorescence, DEVD-Rh110, 20 µM (AID 504614;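 active = mean inhibition of at least 40% at 20 µM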;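 note: plate controls were DMSO wells for no effect and DEVD-CHO caspase inhibitor control wells for full effect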); settings: reconstituted apoptosome, caspase-3 DEVD-Rh110 fluorescence; at 20 µM; stronger effect = higher value
# [2] = Rh110 fluorescence interference by putative Apaf-1 inhibitors, confirmation, artefact control for Apaf-1 inhibitor project, biochemical, 20 µM (AID 504615); settings: quenched caspase reaction, at 20 µM, stronger effect = higher value
# [3] = inhibition of Brca1/Bard1 split-luciferase complementation, confirmation, counter-screen for Mdm2/MdmX interaction inhibitor project, luminescence, single concentration (AID 504668; call rule not given here); settings: Brca1/Bard1 bimolecular luciferase complementation counterscreen, at 8 µM, stronger effect = higher value
# [4] = Peg3 promoter reporter inhibitors, retest, confirmation, cell-based, HeLa, luciferase reporter, single concentration (AID 602417;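 active = at 20 µM dose, 40% or more inhibition averaged across four replicates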); settings: HeLa PEG-Prom luciferase reporter, luminescence, overnight; at 20 µM; stronger effect = higher value
# [5] = biological target: PEG-3 (UniProt Q6IN02); assay: Peg3 promoter luciferase inhibitors, potency, dose response, cell-based, HeLa, CREF/GAPDH counter-screen panel (AID 624167); settings: CREF/GAPDH counter-screens; HeLa PEG-Prom luciferase reporter, overnight, run 1, dose range 1, at 100 µM (top of the series) unless noted
# [6] = biological target: PEG-3 (UniProt Q6IN02); assay: as above; settings: CREF/GAPDH counter-screens; HeLa PEG-Prom luciferase reporter, overnight, run 2, dose range 1, at 100 µM (top of the series) unless noted
# Chain of PEG-3 (Q6IN02 whole entry, looked up): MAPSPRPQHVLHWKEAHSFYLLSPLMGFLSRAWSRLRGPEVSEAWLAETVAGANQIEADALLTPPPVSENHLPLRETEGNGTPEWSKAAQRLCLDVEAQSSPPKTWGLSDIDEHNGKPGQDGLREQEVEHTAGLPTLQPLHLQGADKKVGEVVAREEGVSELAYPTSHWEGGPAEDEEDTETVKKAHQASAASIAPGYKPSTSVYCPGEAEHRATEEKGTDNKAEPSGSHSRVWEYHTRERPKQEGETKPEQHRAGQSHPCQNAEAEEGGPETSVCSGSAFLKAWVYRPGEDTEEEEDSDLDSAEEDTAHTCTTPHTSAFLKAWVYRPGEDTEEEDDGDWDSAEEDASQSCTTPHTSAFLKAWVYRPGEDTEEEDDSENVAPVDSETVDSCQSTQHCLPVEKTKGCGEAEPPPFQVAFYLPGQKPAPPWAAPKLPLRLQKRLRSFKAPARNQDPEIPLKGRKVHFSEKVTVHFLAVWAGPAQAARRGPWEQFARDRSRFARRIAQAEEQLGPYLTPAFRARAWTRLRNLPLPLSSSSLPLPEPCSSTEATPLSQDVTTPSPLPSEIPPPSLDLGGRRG
smiles,measurement,setting,value
O=C(N/N=C\c1cccnc1)c1cc(-c2ccccc2)nc2c(Cl)cccc12,inhibition,[1],11.8% (inactive)
same,activation (fluorescence interference),[2],2.87% (inactive)
c1ccc(CSc2nnc(-c3ccco3)c(-c3ccco3)n2)cc1,inhibition,[1],29.4% (inactive)
same,activation (fluorescence interference),[2],6.26% (inactive)
CCC(C)(C)c1ccc(OCC(=O)N(C)C)c(C(C)(C)CC)c1,inhibition,[1],17.9% (inactive)
same,activation (fluorescence interference),[2],8.45% (inactive)
COc1ccc(NC(=O)CN(Cc2ccccc2)S(C)(=O)=O)cc1OC,inhibition,[1],3.82% (inactive)
same,activation (fluorescence interference),[2],2.48% (inactive)
CCCCNC(=O)C(C)N(CCN(C)C)C(=O)CCCCCN1C(=O)NC(c2ccc(Cl)cc2)C(C(=O)OCc2ccccc2)=C1C (stereo unspecified),inhibition,[1],22.9% (inactive)
same,activation (fluorescence interference),[2],-179% (inactive)
same,inhibition,[3],27.8% (active)
same,inhibition,[4],99.7% (active)
same,inhibition,[5],102%
same,inhibition,[6],101%
Cc1ccc(-c2ccc(/C=N/NC(=O)CN3CCOCC3)o2)cc1[N+](=O)[O-],inhibition,[1],27.9% (inactive)
same,activation (fluorescence interference),[2],-3.95% (inactive)
COC1=C(N2CCOCC2)C(=O)c2ccccc2C1=O,inhibition,[1],29.1% (inactive)
same,activation (fluorescence interference),[2],4% (inactive)
CC(NC(=O)c1ccccc1SCC(=O)N1CCCC1)c1ccccc1 (stereo unspecified),inhibition,[1],22.9% (inactive)
same,activation (fluorescence interference),[2],-8.17% (inactive)
CC(=O)Nc1ccc(Nc2cc(C)nc(Nc3ccc(NC(C)=O)cc3)n2)cc1,inhibition,[1],10.4% (inactive)
same,activation (fluorescence interference),[2],4.46% (inactive)
CCC(=O)Nc1c(S(=O)(=O)c2ccccc2)c2nc3ccccc3nc2n1Cc1ccccc1,inhibition,[1],16.3% (inactive)
same,activation (fluorescence interference),[2],-0.44% (inactive)
CCN1C(=NCc2ccc(OC)cc2)N[C@@H](CCc2ccccc2)[C@H](C(=O)NCc2ccc(OC)cc2)[C@H]1C,inhibition,[1],4.13% (inactive)
same,activation (fluorescence interference),[2],7.82% (inactive)
